Our source for the EC50 values is PubChem BioAssay AID588442 (The Scripps Research Institute Molecular Screening Center, 2011).

Molecules are shown by their SMILES. Measured potencies and affinities stand elsewhere. Activity calls are given as the source filed them.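 The calls were made as follows: active = EC50 of 10 µM or lower; inactive = EC50 above 10 µM or not measured.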

Usually EC50 stands for the concentration needed to bring the measured effect to its halfway point.

The assay is described as follows: optical interference in Abeta FP readout, dose response, artefact control for IDE activator project, biochemical, fluorescence polarization (AID 588442). The note with it: FP artifact counterscreen, fluorescein-Abeta, no enzyme activity. On the technique in general: In fluorescence polarisation assays a small probe gives low polarisation when free and higher when bound to something large.
On to `C#CCOCCOCCOCCNc1nc(N2CCN(C(=O)CCCCCCCCCCNC(=O)Cn3cc(CCCCCN)nn3)CC2)nc(N2CCN(C(=O)CCCCCCCCCCNC(=O)Cn3cc(C[C@@H](C)O)nn3)CC2)n1`, for which the EC50 was > 54.7 µM (inactive). With `C#CCOCCOCCOCCNc1nc(N2CCN(C(=O)CCCCCCCCCCNC(=O)[C@H]([C@@H](C)CC)n3cc(CCCCN=C(N)N)nn3)CC2)nc(N2CCN(C(=O)CCCCCCCCCCNC(=O)[C@@H]([C@H](C)O)n3cc(C)nn3)CC2)n1` the figure was > 54.7 µM (inactive); with `C#CCOCCOCCOCCNc1nc(N2CCN(C(=O)CCCCCCCCCCNC(=O)[C@@H](CCSC)n3cc(CCO)nn3)CC2)nc(N2CCN(C(=O)CCCCCCCCCCNC(=O)[C@H](CO)n3cc(CCCCCN)nn3)CC2)n1`, > 56 µM (inactive).
